# In the supplement of paper PMC12636033:
# ± gives the standard deviation of the averaged measurements. Over roughly 33,000 sequences, “E-score (rank enrichment, -0.5 to 0.5)” has its median near -0.0028; the highest 2% begin near 0.23. The sample as a whole holds a higher share of the highest values than the screen did.
# Tested on: 2Sb-muMax20 (muMax20 with two 1,3-bis(methyl)benzene Cys staples, A13C/A17C and Q88C/A92C, C-terminal Lys)
# Assay: PBM 8-mer E-score (E-score (rank enrichment, -0.5 to 0.5)); higher = stronger preferential binding
# Method: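 Protein binding microarray (universal PBM chip covering all 10-mers in fixed probe flanks) with chemically synthesized human Max(13-93) bHLH-LZ analogs (not full-length Max) bearing noncanonical residues (hArg, Tha, Aib, Nle at 65) and aromatic Cys staples. Read-out per 8-mer (and its reverse complement): E-score (rank-based enrichment, -0.5 to 0.5) and Z-score of median probe intensity.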
row,Sequence,PBM 8-mer E-score
1,ACCATAAC,0.1 ± 0.012
2,GCGAGACA,-0.0901 ± 0.089
3,AACCGATC,-0.0993 ± 0.0093
4,GCCCCGCC,0.233 ± 0.12
5,ACTATCGC,0.097 ± 0.036
6,ACAAATGT,0.148 ± 0.026
7,ATATTATG,0.277 ± 0.026
8,CGCCTTCC,-0.134 ± 0.085
9,GTGGGGGA,0.0894 ± 0.033
10,CATCGTAC,-0.0597 ± 0.0024
11,ATATAACC,0.16 ± 0.041
12,CAATACAA,0.234 ± 0.0058
13,ATATGGGA,0.13 ± 0.017
14,GCCCTTGA,-0.0328 ± 0.041
15,AATTGGGA,0.218 ± 0.012
16,ACGGAAGA,-0.0282 ± 0.0086
17,ACGGTCTC,-0.174 ± 0.083
18,CGTATACG,0.341 ± 0.027
19,AAAACTGC,-0.0787 ± 0.029
20,AACGCTCT,-0.0435 ± 0.014
21,GCCGTGTA,0.0129 ± 0.059
22,CTCTAGTA,0.103 ± 0.0078

row,Sequence,PBM 8-mer E-score
1,ATATGCCA,0.305 ± 0.06
2,ATGCGGGC,-0.00019 ± 0.029
3,AACTAATA,0.263 ± 0.029
4,ACCACGCG,0.283 ± 0.02
5,AGCCTGCC,-0.0253 ± 0.013
6,GACTTCAC,-0.0215 ± 0.052
7,GATAGCTA,0.0488 ± 0.04
8,CAGTTTGA,-0.0513 ± 0.03
9,CACGTGGA,0.383 ± 0.029
10,ATATGAAG,-0.0272 ± 0.098
11,GCGGGGAA,0.247 ± 0.02
12,TACAGAAA,0.256 ± 0.021
13,CTTCGTCC,-0.084 ± 0.06
14,ACATGGGG,0.267 ± 0.045
15,ACGCGGTC,-0.0575 ± 0.016
16,GGTTCCAC,-0.0645 ± 0.035
17,GAAATCAC,0.0559 ± 0.039
18,CTATGCCA,0.0722 ± 0.02
19,AACAATTC,0.141 ± 0.011
20,AGAACACG,0.104 ± 0.028
21,CAGGCAAG,-0.0204 ± 0.051
22,ATGCTGAA,0.0724 ± 0.024

row,Sequence,PBM 8-mer E-score
1,TGCCCCCA,0.0887 ± 0.0026
2,CACTAGGC,-0.0625 ± 0.012
3,ATAACGTC,0.0413 ± 0.0089
4,TAAGTTCA,-0.0564 ± 0.0074
5,AGTGTTGG,0.043 ± 0.048
6,ACATGCAG,0.037 ± 0.07
7,CGTTCTAA,0.032 ± 0.071
8,ACGGCTTA,0.0267 ± 0.027
9,AGTATCTA,0.329 ± 0.0077
10,CCCTCACC,0.0586 ± 0.062
11,ACAGATTC,0.111 ± 0.028
12,GATTCCCA,-0.109 ± 0.031
13,CACGCGTG,0.303 ± 0.039
14,CTATATAA,0.0927 ± 0.03
15,ATGCTTCC,-0.0299 ± 0.042
16,AACCATAT,0.232 ± 0.0038
17,AAACTTGA,0.163 ± 0.048
18,ACCAACTA,0.0506 ± 0.082
19,CACTAGAG,-0.0261 ± 0.065
20,CATATGGC,0.142 ± 0.035
21,CTACAAAA,0.0645 ± 0.037
22,ACGTTATA,0.105 ± 0.0054

row,Sequence,PBM 8-mer E-score
1,CGTATTTA,0.2434 ± 0.0022
2,AAATTGGG,0.211 ± 0.011
3,GGCGGGGA,0.403 ± 0.025
4,AGTGGGGG,0.085 ± 0.077
5,CGCCCCAG,0.0881 ± 0.046
6,ACCGCGGT,-0.115 ± 0.037
7,AATATGGC,0.221 ± 0.025
8,CTAAGGTC,0.0156 ± 0.022
9,ATTGGCTG,-0.0784 ± 0.03
10,ACTACTAG,0.241 ± 0.027
11,ATCACGTG,0.4 ± 0.014
12,CATGTTTC,0.05 ± 0.033
13,CGGACTCA,-0.147 ± 0.028
14,TCACACCA,0.0297 ± 0.027
15,CTCGTATC,0.0723 ± 0.026
16,AATTAGTA,0.281 ± 0.031
17,AGCGAAGA,-0.0699 ± 0.084
18,ACCCACCC,0.417 ± 0.02
19,ACATATGC,0.0308 ± 0.041
20,AATCACAT,0.245 ± 0.025
21,CGGGGGTA,0.0309 ± 0.084
22,ATATGATG,0.141 ± 0.0096
